# Experimental data published in ChEMBL document CHEMBL1157539, “Thousands of chemical starting points for antimalarial lead identification” (Nature, 2010).
# How the values were obtained:
# Assay type in all cases: functional
# Plasmodium falciparum [1] = experiment: GSK_TCMDC: Inhibition of Plasmodium falciparum 3D7 in whole red blood cells, using parasite LDH activity as an index of growth. Test compounds present at 2uM
# Plasmodium falciparum [2] = experiment: GSK_TCMDC: Inhibition of Plasmodium falciparum Dd2 in whole red blood cells, using parasite LDH activity as an index of growth. Test compounds present at 2uM
# HepG2 = experiment: GSK_TCMDC: Percent inhibition of human HepG2 cell line. Test compounds present at 10uM.
SMILES,Inhibition (Plasmodium falciparum [1]),Inhibition (Plasmodium falciparum [2]),Inhibition (HepG2)
COc1ccc2ccccc2c1CNCC1CCN(CC2CCCCC2)CC1.O=C(O)C(F)(F)F,98%,27%,23%
Cc1noc(C)c1CN1CCCN(c2ccc3c(c2)CCN(Cc2ccc(-c4ncc[nH]4)cc2)CC3)CC1,98%,39%,1%
O=C(NCCCN1CCN(c2cccc(Cl)c2)CC1)c1ccc(-c2nc3cc(Cl)c(Cl)cc3[nH]2)cc1,98%,95%,3%
CCCCN(CCCC)CC(O)c1cc(-c2ccc(Cl)cc2)nc2c(Cl)cc(Cl)cc12.Cl (stereo not given),97%,97%,0%
Cc1ccccc1C1CCN(C2CCC(NC(=O)/C=C/c3cc(F)ccc3C(F)(F)F)CC2)CC1 (stereo not given),98%,25%,90%
CC(CN1CCN(CC(c2ccc(F)cc2)N2CCN(C)CC2)CC1)C(=O)c1ccc(O)cc1.O=C(O)/C=C\C(=O)O (stereo not given),97%,10%,0%
O=C(NCC1CCN(C/C=C/c2ccccc2)CC1)Nc1ccc(Oc2ccccc2)cc1,83%,11%,40%
Cl.c1ccc(-c2ccc3c(Nc4ccc5[nH]ncc5c4)ccnc3c2)nc1,100%,99%,99%
O=C(NCCc1ccccc1)N(Cc1ccccc1-c1cccc(CNC2CCCC2)c1)C1CCN(Cc2ccccc2)CC1.O=C(O)C(F)(F)F,95%,87%,31%
NS(=O)(=O)c1ccc(Nc2nccc(-c3c(-c4cccc(NC(=O)c5c(F)cccc5F)c4)nn4ccccc34)n2)cc1,93%,89%,83%
Cc1noc(C)c1-c1cccc(CNCc2cccc(-c3ccc(-c4nc5cccc(C)c5[nH]4)cc3)c2)c1.O=C(O)C(F)(F)F,100%,69%,24%
Cc1ccc(-c2ccc3c(c2)C=C(C(=O)NC2CCN(CCNC(=O)c4cccc(C(F)(F)F)c4)CC2)CCC3)cc1.O=C(O)C(F)(F)F,100%,56%,25%
Cl.Oc1ccc2ccccc2c1CNCCC1CCCCC1,99%,99%,16%
CN(C)CCCNc1nccc(N(C)c2ccc(NC(=O)Nc3cc(C(F)(F)F)ccc3F)cc2)n1.O=C(O)C(F)(F)F,93%,25%,97%
CCc1sc(CN(CCCNc2cc(=O)c3ccccc3[nH]2)Cc2sc(CC)c(Br)c2-c2ccsc2)c(-c2ccsc2)c1Br.Cl,99%,98%,10%
CN1CCN(c2ccnc3ccc(NC(=O)Nc4ccc(-c5ccccc5)cc4)cc23)CC1,99%,41%,0%
CC(=O)Nc1ccc(C(=O)Nc2cccc(-c3ccc(-c4nc5cc(F)ccc5[nH]4)s3)c2)cn1,100%,97%,33%
Cc1oc(-c2ccccc2)nc1CCOc1ccc(C[C@H](Nc2ccccc2C(=O)c2ccccc2)C(=O)NCc2ccccn2)cc1,88%,54%,0%
CC(=O)N[C@@H]1c2cc(C(C)=O)ccc2OC(C)(C)[C@@H]1O,97%,3%,15%
Br.CC1(C)NC(N)=NC(=N)N1OCCCOc1ccccc1N,93%,95%,70%

SMILES,Inhibition (Plasmodium falciparum [1]),Inhibition (Plasmodium falciparum [2]),Inhibition (HepG2)
CCCCCN1CCC(NS(=O)(=O)c2cccc(C(=O)Nc3cccc(C(F)(F)F)c3)c2)C1.O=C(O)C(F)(F)F (stereo not given),86%,17%,25%
Cl.O=C(NCCCCN1CCC(c2ccc(OC(F)(F)F)cc2)CC1)c1ccc(NC(=O)c2ccc(Cl)cc2)cc1,99%,98%,24%
Cc1[nH]cnc1-c1cccc(NC(=O)c2cc3ccccc3s2)c1,99%,48%,5%
COc1cccc2cc(C(=O)N[C@@H](CC(C)C)C(=O)N[C@H](/C=N/NC(=O)N3CCN(C)CC3)CCc3ccccc3)oc12.Cl,85%,73%,1%
COc1cccc(-c2nc3c(N4CCN(c5ccncc5)CC4)cccc3n2CC2CCCCCN2)n1.O=C(O)C(F)(F)F (stereo not given),91%,31%,12%
O=C(Nc1ccc(Cl)cc1)c1cc(Cl)ccc1NC(=O)C1(c2ccc(Cl)cc2)CCCC1,85%,29%,13%
O=C(/C=C/c1ccccc1Cl)Nc1ccc(Br)c(OCCN2CCN(CCN3CCOCC3)CC2)c1.O=C(O)C(=O)O,98%,91%,22%
Nc1cccc(CNCc2cccc(-c3cccc(-c4nc5ccccc5[nH]4)c3)c2)c1.O=C(O)C(F)(F)F,100%,84%,1%
CCOC(=O)COc1cccc(CNc2ccc3nc(N)nc(N)c3c2)c1,100%,99%,18%
O=C(NCCN1CCCCC1)c1ccc(CNC(=O)c2ccc(O)c(-c3cccc(C(F)(F)F)c3)c2)cc1,94%,47%,3%
Cc1ccc(CCC(C)NCC(O)c2cccc(C(F)(F)F)c2)cc1 (stereo not given),99%,98%,0%
COc1cc(F)c2ncc(Cl)c([C@H](O)CN3CCC(NCc4ccc5c(n4)NC(=O)CO5)CC3)c2c1.Cl,99%,99%,14%
COc1ccc2nccc([C@@H](O)CN3CCC(NCc4cc5cccnc5[nH]4)CC3)c2n1.O=C(O)C(=O)O,90%,0%,7%
CCCN(CCC)CCCNc1ccc(C(=O)Nc2ccc(OCC)cc2)cc1[N+](=O)[O-],89%,2%,7%
Cl.O=c1cc(NCCCNC2CCOc3c(I)cc(Cl)cc32)[nH]c2ccccc12 (stereo not given),96%,48%,0%
c1ccc(-c2nc(NCCCn3ccnc3)cc(-c3ccncc3)n2)cc1,100%,100%,42%
CSc1nccc(-c2ccc3ccnc(N)c3c2)n1,100%,98%,30%
c1ccc(-n2cncn2)cc1,93%,96%,0%
CC(C)N1CCN(C(=O)c2ccc(CNCCCN3CCN(c4cccc(Cl)c4Cl)CC3)o2)CC1.Cl,98%,36%,41%
COc1ccc(CNC(=O)NC2CCN(c3ccnc(Nc4ccc(F)cc4)n3)C2)cc1 (stereo not given),91%,78%,4%

SMILES,Inhibition (Plasmodium falciparum [1]),Inhibition (Plasmodium falciparum [2]),Inhibition (HepG2)
CS(=O)(=O)c1ccc(-c2cnc(N)c(-c3ccc(O)cc3)c2)cc1,84%,94%,38%
COc1ccc2nccc([C@@H](O)CN3CCC(NC(=O)/C=C/c4ccc(F)c5ccccc45)CC3)c2c1,100%,75%,37%
CCc1ccc(NC(=O)c2ccc(CN3CCCN(Cc4cccc(Cl)c4)CC3)cc2)cc1.O=C(O)C(F)(F)F,84%,2%,50%
CCCCCCN1CCC(NCc2cccc(C(F)(F)F)c2)CC1.O=C(O)C(F)(F)F,100%,82%,18%
CCN1CCN(c2cc(C)c3cc(NC(=O)c4ccc(Br)o4)ccc3n2)CC1,98%,13%,0%
NC(=O)c1cccc(C(=O)Nc2cccc(-c3cccc(-c4nc5ccccc5[nH]4)c3)c2)c1,100%,78%,32%
O=C(NC1CCCCCC1)C1CCCN(C(=O)c2ccc(O)c(-c3ccc(Cl)c(Cl)c3)c2)C1 (stereo not given),98%,21%,5%
Cl.Clc1ccc(-n2cnc3c(Nc4ccc(Oc5ccccc5)cc4)ncnc32)cc1Cl,99%,65%,4%
Cl.NC(=O)c1cccc(Nc2nccc(Nc3ccc(Oc4c(Cl)cccc4Cl)c(Cl)c3)n2)c1,93%,17%,2%
CC(CNC1CCN(CCn2c(=O)ccc3ccc(F)cc32)CC1)c1ccccc1 (stereo not given),85%,4%,0%
Cc1cccc2nc(-c3cccc(-c4cccc(CN5CCCC5CN)c4)c3)[nH]c12.O=C(O)C(F)(F)F (stereo not given),100%,72%,15%
CN1CCC(NCc2cccc(-c3nn(C)c4nc(NC5CCCC5)ncc34)c2)CC1,98%,44%,1%
CN(C)CCOc1cc(NC(=O)Nc2ccc(-c3ccncc3)c(Cl)c2)ccc1I,100%,100%,43%
O=C(O)C(F)(F)F.c1cc(CNCC2CCCO2)cc(-c2csc(-c3nc4ccccc4[nH]3)c2)c1 (stereo not given),91%,6%,5%
O=C(C=Cc1ccc(Cl)c(Cl)c1)NCCCCCN1CCC(CCNC(=O)C(c2ccccc2)c2ccccc2)CC1,90%,43%,61%
Cc1cc(OCC2CCN(c3ccc(C(=O)NC4CC4)cn3)CC2)ccc1F,94%,95%,6%
Cc1ccccc1CN1CCCN(Cc2ccc(C(=O)Nc3ccc(Cl)cc3)cc2)CC1.O=C(O)C(F)(F)F,93%,15%,48%
CCn1cc(-c2nc(-c3cc(OC)cc(OC)c3)no2)c(=O)c2ccccc21,89%,77%,0%
O=C(CC1NC(=O)c2ccccc21)Nc1ccc(-c2cccc(-c3nc4cc(C(F)(F)F)ccc4[nH]3)c2)cc1 (stereo not given),95%,36%,69%
COc1ccc(-c2cccc(NC(=O)c3cccc(Cl)c3)c2)cc1CN(C)CCN(C)C.O=C(O)C(F)(F)F,100%,73%,32%
